Source: PubChem BioAssay (several laboratories)
Sampled rows, rich in hits. Any-hit rate of the full collection: about 2.2%.
MEX-5 binding – C. elegans MEX-5 TCR-2 RNA binding activity; activity score (negative = inhibition of binding), % at 10 µM; Q9XUB2; 300,000 tested, 0.38% active; MEX-5/FITC-TCR2 RNA binding, fluorescence polarization; stronger effect = lower value;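 active means inhibition past about -25% in most replicates, and total fluorescence under double the plate's negative control median, limit read from the data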
m5-HT2A agonist – agonists of mouse serotonin 5-HT2A receptor (HTR2A); P35363; CHO-K1 mHTR2A beta-arrestin complementation, luminescence; percent of 30 µM serotonin response; activation, % at 7.6 µM; 360,000 tested, 0.66% active; AID 624169;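 active means activation above a run cutoff, the mean activation of all tested compounds plus 3 SD, cut at about 14% in these data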
V-ATPase pHluor – regulators of yeast V-ATPase proton transport; response, % at 10 µM; 350,000 tested, 0.37% active; AID 504577; S. cerevisiae, pHLuorin cytosolic pH fluorescence; in the data active means response mostly above about 7.3%, no sharp cut-off; inactive means mostly below about 5.4%; further: actives read high
JMJD2C inh – human JMJD2C demethylase inhibition; 330,000 tested, 0.069% active; Q9H3R0; GST-JMJD2C(1-420) H3K9me3 demethylation, DELFIA europium; inhibition, % at 2.35 µM;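 active means more than half of a compound's replicate wells show inhibition beyond 50%, single wells judged on their own value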;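 further: signal counts dimethyl H3K9 product captured on neutravidin plate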
VLA-4 inh – inhibition in a human VLA-4 binding assay. AID 2557. P13612. VLA-4 expressing cells, ligand binding flow cytometry. inhibition, % (about 7 µM as worked out from the volumes in the protocol). 330,000 tested, 0.2% active; in the data active means inhibition above about 50%
Target sequence (P13612 whole entry, looked up): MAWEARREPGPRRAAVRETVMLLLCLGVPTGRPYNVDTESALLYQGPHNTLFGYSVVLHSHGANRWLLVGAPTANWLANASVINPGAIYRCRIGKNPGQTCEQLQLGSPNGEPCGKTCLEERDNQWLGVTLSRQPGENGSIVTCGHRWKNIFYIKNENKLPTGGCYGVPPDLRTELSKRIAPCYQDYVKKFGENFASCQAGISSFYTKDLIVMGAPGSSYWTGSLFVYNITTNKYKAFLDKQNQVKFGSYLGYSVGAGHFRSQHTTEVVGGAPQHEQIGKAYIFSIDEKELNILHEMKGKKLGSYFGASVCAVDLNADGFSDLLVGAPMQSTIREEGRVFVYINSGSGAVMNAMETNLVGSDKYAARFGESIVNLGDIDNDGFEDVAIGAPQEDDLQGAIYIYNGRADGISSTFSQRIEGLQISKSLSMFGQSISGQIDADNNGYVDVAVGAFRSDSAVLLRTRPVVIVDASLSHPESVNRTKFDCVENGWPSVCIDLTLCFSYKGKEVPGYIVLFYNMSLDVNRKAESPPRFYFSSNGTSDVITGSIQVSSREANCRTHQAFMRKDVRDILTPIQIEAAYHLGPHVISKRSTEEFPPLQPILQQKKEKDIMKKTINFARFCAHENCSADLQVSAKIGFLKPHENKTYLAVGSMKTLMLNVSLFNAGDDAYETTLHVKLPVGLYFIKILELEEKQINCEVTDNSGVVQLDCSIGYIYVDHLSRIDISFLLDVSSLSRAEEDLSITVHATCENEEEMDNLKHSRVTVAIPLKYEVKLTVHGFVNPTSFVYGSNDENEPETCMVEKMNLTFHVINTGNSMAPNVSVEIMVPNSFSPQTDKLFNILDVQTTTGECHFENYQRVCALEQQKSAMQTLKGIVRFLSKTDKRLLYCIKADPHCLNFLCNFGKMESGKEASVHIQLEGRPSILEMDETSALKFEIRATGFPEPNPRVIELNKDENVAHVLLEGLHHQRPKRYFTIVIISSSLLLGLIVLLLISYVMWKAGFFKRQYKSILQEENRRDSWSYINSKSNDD
Exocytosis inh – blocks lytic granule exocytosis; TALL-104 LAMP-1 surface exposure, flow cytometry; cells stimulated with thapsigargin and PMA; inhibition, % at 10 µM; 360,000 tested, 0.66% active;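 active means inhibition above about 55%, limit read from the data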
Granule exo CP1 – blocks lytic granule exocytosis | shares compounds with Exocytosis inh | TALL-104 cells, LAMP-1 externalization, flow cytometry; stimulated with PMA plus thapsigargin | inhibition, % at 10 µM | 1,500 tested, 11% active | AID 651954; in the data active means inhibition above about 60%
Hits are given with their value; – = inactive; ? = inconclusive; · = no result given.

SMILES	MEX-5 binding	m5-HT2A agonist	V-ATPase pHluor	JMJD2C inh	VLA-4 inh	Exocytosis inh	Granule exo CP1
S=C(NCCCN1CCOCC1)N1CCN(c2nc(-c3ccc(Cl)cc3)cs2)CC1	–	–	–	–	–	76.6	–
COc1ccc(CC(=O)NCc2ccccc2F)cc1S(=O)(=O)N1CCOCC1	·	–	–	·	·	–	·
N=c1n(CCN2CCCCC2)c2ccccc2n1CC(=O)c1ccc(Cl)c(Cl)c1	–	–	–	–	–	83.0	–
COc1ccc(C(=O)N2CCc3cc(OC)c(OC)cc3C2)cc1OC	–	–	–	–	–	–	·
CCOC(=O)c1c(NC(=O)COC(=O)c2ccc(C)s2)sc2c1CC(C)(C)NC2(C)C	–	–	–	–	–	64	–
C=CCn1c(C)nnc1SCC(=O)Nc1oc(C)c2c(C)n[nH]c(=O)c12	–	–	–	–	–	80	–
COC(=O)[C@@H](Cc1c[nH]c2ccccc12)NC(=O)CCC(=O)c1ccc(Br)cc1	–	–	–	–	–	–	·
CN(c1ccccc1)S(=O)(=O)c1cccc(NC(=O)c2ccc3ncsc3c2)c1	–	–	–	–	–	67.0	–
Cc1ccsc1CN(C)CC(=O)Nc1ccc([N+](=O)[O-])cc1Cl	–	–	–	–	–	99	–
Cc1cccc2sc(NC(=O)c3cc(S(=O)(=O)N(C)C)ccc3N3CCCC3)nc12	–	–	–	–	–	–	·
COc1ccccc1-n1c(SCC(=O)NCc2ccc3c(c2)OCO3)nc2cc([N+](=O)[O-])ccc21	–	–	–	–	–	95	–
COc1ccccc1CNc1nc(NCCOc2ccccc2)c2sccc2n1	·	–	·	·	·	56.4	–
COc1ccc(CN(C)C(=O)c2ccc(NS(=O)(=O)c3ccc4[nH]c(=O)[nH]c4c3)cc2)c(OC)c1OC	·	–	–	–	–	–	·
COc1ccc(-c2nc(CN3CCC(C(=O)NC4CCCC4)CC3)c(C)o2)cc1OC	–	–	–	–	–	–	·
CCN(CC)CCCNc1nc(SC)nc2sc3c(c12)CCN(C)C3	–	·	·	–	–	·	·
O=C(Nc1ccccc1N1CCOCC1)c1cccc(Oc2ccccc2)c1	–	–	–	–	–	63.1	–
Oc1ccc(Br)c(CN2CCN(c3ncc(Cc4ccccc4)cn3)CC2)c1	·	–	·	·	·	–	·
O=C(c1ccc(Br)cc1)C(CN1CCOCC1)c1ccccc1 (stereo not given)	–	–	–	–	–	66.7	–
CCc1nc2ccc(C(=O)Nc3cc(-c4ccccc4)ccc3OC)cn2c1N(CC)CCN(C)C	·	–	·	·	·	59.5	–
CCN(CC)S(=O)(=O)c1ccc(Oc2ccccc2OC)cc1	–	–	–	–	–	68.8	–
O=S(=O)(Nc1cccc(-n2cnnn2)c1)c1cccc(Cl)c1	–	–	–	–	–	–	·
COc1ccc(N(C)S(=O)(=O)c2cccc(C(=O)Nc3ccc(OC)nc3)c2)cc1	–	·	·	–	–	·	·
CN(C)CCCN(C(=O)/C=C/c1cccs1)c1nc2ccc(F)cc2s1	?	–	–	–	–	–	·
COc1ccc(NC(=O)CN(C)C(=O)c2ccc(-c3ccccc3Cl)o2)cc1	–	–	–	–	–	–	·
COc1ccc(N(C)S(=O)(=O)c2cccc(C(=O)Nc3ccc4c(c3)OCCO4)c2)cc1	–	–	–	–	–	89.8	–
SMILES	MEX-5 binding	m5-HT2A agonist	V-ATPase pHluor	JMJD2C inh	VLA-4 inh	Exocytosis inh	Granule exo CP1
Cc1ccc(NC(=O)CCNC(=O)c2ccccc2)cc1F	–	–	–	–	–	–	·
Cc1ccc(N/C=C(\C#N)S(=O)(=O)c2ccccc2)cc1	–	–	–	–	–	–	·
CCO[C@H]1OC(C(=O)NC2CC2)=C[C@@H](c2c[nH]c3ccccc23)[C@@H]1CCCO	–	–	–	–	–	56.5	–
COC(=O)[C@H](Cc1c[nH]c2ccccc12)NC(=O)CCCc1c[nH]c2ccccc12	–	–	–	–	–	74	–
CCOC(=O)c1c(CSc2ccccc2)n(C)c2cc(Br)c(O)c(CN(C)C)c12	–	–	–	–	–	73.0	106.6
COc1cccc(NC(=O)Nc2ccc(C(C)(C)C)cc2)c1	–	–	–	–	·	–	·
O=C(Cc1ccc([N+](=O)[O-])cc1)Nc1ccc2c(c1)CCC2	–	–	–	–	–	–	·
CC1(C)C(C(=O)OCC(Cl)(Cl)Cl)N2C(=O)C(NC(=O)Cc3ccccc3)C2S1=O (stereo not given)	–	–	–	–	–	–	·
Cc1ccc2nc(-c3ccc(NC(=O)CN4C(=O)c5ccccc5C4=O)cc3)sc2c1	–	–	–	–	–	–	·
COc1ccc(NC(=O)C2CCN(C(=O)C3CC(=O)N(c4ccc(C)cc4)C3)CC2)c(OC)c1 (stereo not given)	–	–	–	–	–	69.0	–
Cn1c(=O)c(NC2CCCCC2)c2c3c(cccc31)C(=O)c1ccccc1-2	·	–	–	·	·	90.0	101.0
CCn1c(=N)n(CC(=O)c2ccc(Cl)c(Cl)c2)c2ccccc21	–	–	–	–	–	–	·
O=c1cc(CSc2ccc(Cl)cc2)nc(-c2ccccn2)[nH]1	–	–	–	–	–	–	·
C=C1CC2(CC(c3ccccc3)OC(c3ccccc3)C2)OC1=O (stereo not given)	·	–	–	·	·	–	·
CCCCCCNC(=O)c1cccc(-c2ccc(C)c3ccccc23)n1	–	–	–	–	–	58	–
Cc1ccc(S(=O)(=O)N2CCOCC2)cc1NC(=O)CN1CCC(Cc2ccccc2)CC1	–	–	–	–	–	71.4	–
Cc1cc(C(=O)N2CCC2(C)C(=O)Nc2ccc3[nH]ncc3c2)nn1C (stereo not given)	·	–	·	·	·	–	·
S=c1nccc(-c2ccc3c(c2)CCO3)[nH]1	–	–	–	–	–	59	–
CCCCCCN1C[C@@H](n2cc(-c3ccc(F)cc3)nn2)[C@H](O)C[C@@H]1c1ccccc1	·	–	–	·	·	–	·
C1CC(=NN=C2CCSCC2)CCS1	·	–	–	·	·	–	·
COC(=O)C1CC(c2ccccc2)N(c2ccccc2)O1 (stereo not given)	·	–	–	·	·	–	·
C[C@H]1CN([C@@H](C)CO)C(=O)CCCn2nncc2CO[C@H]1CN(C)C(=O)C1CC1	·	–	–	·	·	–	·
CCOc1ccc(Nc2ccc(N)c(S(=O)(=O)O)c2)cc1	·	–	–	·	·	–	·
CN(C)CC(O)COC(c1ccc(Cl)cc1)c1ccc(Cl)cc1 (stereo not given)	–	–	–	–	–	66.1	–
